Laboratory results taken from PubChem BioAssay (Tox21).
Values without a mark were called inactive. Records with an inconclusive call do not appear. Entries that show only a call come without a potency. Calls of active or inactive are those of the source. Unless noted, calls come from the whole dose curve.

Key:
[1] = Nuclear factor erythroid 2-related factor 2/antioxidant responsive element (Nrf2/ARE) small molecule agonists: qHTS cell viability counter screen in human keratinocytes (AID 1919968; active = well fitted curve in the direction sought with a large enough effect in the repeat runs; an effect the other way counts as inactive or inconclusive; note: nearly all actives have a fitted effect of over 55% in size); details: KeratinoSens HaCaT ARE cells viability, CellTiter-Fluor, 24 h; series mostly up to 92.4 µM
How it was run: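 Seed 1,500 KeratinoSens cells per well, then incubate 5 h at 37 C/5% CO2. Add compounds in DMSO and incubate 23 h. Add CellTiter-Fluor, wait 1 h and read fluorescence.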

[2] = Nuclear factor erythroid 2-related factor 2/antioxidant responsive element (Nrf2/ARE) small molecule agonists: luciferase reporter gene qHTS assay in human keratinocytes (AID 1919969); details: KeratinoSens HaCaT ARE-luciferase, luminescence, 24 h; series mostly up to 92.4 µM; note: nearly all actives have a fitted effect of over 35% in size
[3] = target: Gonadotropin-releasing hormone receptor (Homo sapiens) (UniProt P30968); experiment: Human gonadotropin-releasing hormone receptor (GnRHR) small molecule agonists, calcium flux assay in GnRHR-HEK293 cells (AID 1920063); details: calcium flux fluorescence, agonist mode; series mostly up to 57.6 µM; note: nearly all actives have a fitted effect of over 35% in size
How it was run: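 Cells: HEK293 stably expressing human GnRHR. Steps: overnight (18 h) culture, 1 h calcium dye loading at 37 C, compound addition, kinetic fluorescence read at 480/540 nm. Each compound tested at 15 concentrations in triplicate.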

[4] = target: KiSS-1 receptor (Homo sapiens) (UniProt Q969F8); experiment: Human kisspeptin (KISS1R) small molecule agonists, calcium flux assay in KISS1R-HEK293 cells (AID 1920064; active = well fitted curve in the direction sought with a large enough effect in the repeat runs; an effect the other way counts as inactive or inconclusive); details: KISS1R-HEK293, calcium flux fluorescence, agonist; series mostly up to 76.8 µM
How it was run: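 Cells plated and incubated 18 h; dye added, 1 h at 37 C; compounds in DMSO pinned in; signal read at 480/540 nm every second for 3 min. Each compound tested at 15 concentrations in triplicate.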

[5] = G protein-coupled receptor (GPCR) small molecule agonists, calcium flux assay: HEK293 wild type cell line counter screen (AID 1920065); details: HEK293 WT calcium flux, fluorescence, agonist mode; series mostly up to 57.6 µM
How it was run: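 Counter-screen of the Tox21 10K library for non-specific calcium release: dye-loaded cells received compounds in DMSO and were monitored by kinetic fluorescence (480/540 nm, 3 min). Fifteen concentrations, run in triplicate.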

[6] = p53 small molecule agonists, cell-based qHTS assay with human liver microsomes (AID 1963577); details: HCT-116 p53RE-bla with human liver microsomes, ratio, 16 h; series mostly up to 66 µM;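 note: p53 response element beta-lactamase reporter cells with liver microsomes plus NADPH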
How it was run: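 Reporter activation was measured by LiveBLAzer fluorescence intensity in p53RE-bla cells, which had been exposed to compounds for 16 h at 37 C alongside 0.5 mg/mL human liver microsomes and 0.5 mg/mL NADPH (final concentrations).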

[7] = p53 small molecule agonists, cell-based qHTS assay with rat liver microsomes (AID 1963578); details: HCT-116 p53RE-bla, beta-lactamase ratio, 16 h; series mostly up to 66 µM
How it was run: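 Compound in DMSO added to p53RE-bla cells 5 h post-plating; rat microsomes/NADPH 0.5 mg/mL final; 16 h, 37 C; LiveBLAzer 2 h RT.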

[8] = p53 small molecule agonists, cell-based qHTS assay with human liver microsomes: qHTS cell viability counter screen (AID 1963579); details: p53RE-bla HCT-116 viability, ATP luminescence, 16 h, HLM; series mostly up to 66 µM; note: nearly all actives have a fitted effect of over 45% in size
How it was run: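 HLM-supplemented (0.5 mg/mL final) and NADPH-supplemented (0.5 mg/mL final) p53RE-bla cultures, 4,000 cells per well, were dosed with compounds in DMSO for 16 h at 37 C; luminescent ATP detection (CellTiter-Glo, 30 min, room temperature) quantified surviving cells.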

[9] = p53 small molecule agonists, cell-based qHTS assay with rat liver microsomes: qHTS cell viability counter screen (AID 1963580); details: p53RE-bla HCT-116 + rat microsomes, ATP viability, 16 h; series mostly up to 66 µM; note: nearly all actives have a fitted effect of over 45% in size
How it was run: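 Intracellular ATP, by CellTiter-Glo luminescence, defines viability. HCT-116 p53RE-bla cells, 4,000 per well, were compound-treated in the presence of rat liver microsomes and NADPH for 16 h at 37 C.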

[10] = p53 small molecule agonists, cell-based qHTS assay: qHTS cell viability counter screen (AID 1963581); details: p53RE-bla HCT-116 viability, ATP luminescence, 16 h; series mostly up to 66 µM; note: nearly all actives have a fitted effect of over 45% in size
How it was run: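 Cells: HCT-116 with p53 response element-driven beta-lactamase. Treatment: 16 h, 37 C, compounds in DMSO. Read: CellTiter-Glo luminescence after 30 min RT.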

[11] = p53 small molecule agonists, cell-based qHTS assay (AID 1963582; active = well fitted activation curve with a large enough effect in the signal ratio in the repeat runs, not every such curve was filed as active; the % refers to the signal ratio); details: HCT-116 p53RE-bla reporter, beta-lactamase FRET ratio, 16 h; series mostly up to 66 µM
How it was run: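 Quantitative HTS in p53RE-bla cells: after a 5 h settling period, compounds delivered in DMSO were left on cells for 16 h at 37 C, and reporter induction was measured as fluorescence following 2 h substrate loading.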

[12] = target: 5-hydroxytryptamine receptor 2A (Homo sapiens) (UniProt P28223); experiment: 5-hydroxytryptamine receptor 2A (HTR2A) small molecule antagonists, cell-based qHTS assay (AID 1963586); details: HTR2A-CHO cells, DOI-induced calcium flux, fluorescence; series mostly up to 61.5 µM; note: nearly all actives have a fitted effect of over 45% in size; note: potency is the fitted concentration of half-maximal effect
How it was run: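 Antagonist-mode intracellular calcium assay: DOI (4 nM) added after 5 min compound pre-incubation at room temperature to dye-loaded HTR2A-CHO cells. Fluorescence followed for 3 min, sampled every second.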

[13] = target: 5-hydroxytryptamine receptor 2A (Homo sapiens) (UniProt P28223); experiment: 5-hydroxytryptamine receptor 2A (HTR2A) small molecule agonists, cell-based qHTS assay (AID 1963587); details: HTR2A-CHO cells, calcium flux fluorescence, agonist mode; series mostly up to 76.8 µM; note: nearly all actives have a fitted effect of over 30% in size; note: potency is the fitted concentration of half-maximal effect
How it was run: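 Kinetic calcium-flux fluorescence (2 min, 1 sec intervals) after compound addition in agonist mode. HTR2A-CHO cells were cultured 18 h, then dye-loaded 1 h at 37 C.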

[14] = target: Muscarinic acetylcholine receptor M1 (Homo sapiens) (UniProt P11229); experiment: Cholinergic receptor muscarinic 1 (CHRM1) small molecule antagonists, cell-based qHTS assay (AID 1963588); details: CHRM1-CHO antagonist mode, calcium flux fluorescence; series mostly up to 61.5 µM; note: nearly all actives have a fitted effect of over 40% in size; note: potency is the fitted concentration of half-maximal effect
How it was run: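 CHRM1-CHO calcium-flux assay, antagonist mode. Cells were seeded 18 h, dye-loaded 1 h at 37 C and given compound for 5 min at RT, then acetylcholine was added at 50nM. FDSS fluorescence was read 3 min; 15 concentrations, three runs.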

[15] = target: Muscarinic acetylcholine receptor M1 (Homo sapiens) (UniProt P11229); experiment: Cholinergic receptor muscarinic 1 (CHRM1) small molecule agonists, cell-based qHTS assay (AID 1963589); details: CHRM1-CHO cells, agonist mode, calcium flux fluorescence; series mostly up to 76.8 µM; note: nearly all actives have a fitted effect of over 35% in size
How it was run: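 Agonist-mode qHTS in CHO cells stably carrying human muscarinic M1. Intracellular calcium is tracked by fluorescence every second after compound transfer; each compound runs at 15 concentrations in three independent runs.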

[16] = cAMP Responsive Elements (CRE) small molecule agonists, cell-based qHTS assay (AID 1963590); details: CRE-bla HEK293T, beta-lactamase FRET ratio, 3 h; series mostly up to 92.4 µM
How it was run: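 Agonist mode qHTS in CRE-bla HEK 293T cells: compounds dosed from DMSO for 3 h at 37 C/5% CO2, followed by LiveBLAzer B/G FRET substrate for 2 h at room temperature.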

[17] = cAMP Responsive Elements (CRE) small molecule antagonists, cell-based qHTS assay (AID 1963591; active = well fitted inhibition curve with a large enough effect in the signal ratio in the repeat runs, not every such curve was filed as active; the % refers to the signal ratio); details: CRE-bla HEK293T, beta-lactamase FRET ratio; series mostly up to 92.4 µM
How it was run: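 Antagonist mode: test compounds are co-incubated with the adenylyl cyclase activator NKH477 (0.25 uM final) on CRE-bla HEK293T cells for 3 h at 37 °C, followed by LiveBLAzer substrate loading.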

[18] = target: Beta-2 adrenergic receptor (Homo sapiens) (UniProt P07550); experiment: Adrenergic beta2 receptor (ADRB2) small molecule antagonists, cell-based qHTS assay (AID 1963592); details: CHO-ADRB2 cells, isoproterenol-stimulated cAMP HTRF ratio, 0.5 h; series mostly up to 92.4 µM; note: nearly all actives have a fitted effect of over 50% in size
How it was run: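 Cells (CHO, stable ADRB2 overexpression) incubated 18-20hr at 37C; compounds added from DMSO; agonist mix (1nM isoproterenol, 100uM IBMX, 25uM Ro-20-1724) added; 0.5hr RT; d2-cAMP and anti-cAMP-cryptate added; 1hr RT; 665/615 nm read.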

[19] = target: Beta-2 adrenergic receptor (Homo sapiens) (UniProt P07550); experiment: Adrenergic beta2 receptor (ADRB2) small molecule agonists, cell-based qHTS assay (AID 1963593); details: CHO-ADRB2 cells, cAMP HTRF, 30 min; series mostly up to 92.4 µM;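 note: CHO cells stably overexpressing human ADRB2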
How it was run: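 CHO cells stably over-expressing ADRB2 were plated overnight at 37C, then dosed with compounds plus a stimulation mix containing 100uM IBMX and 25uM Ro-20-1724 for 0.5hr at room temperature. cAMP was measured by HTRF competition, 1hr.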

[20] = target: D(2) dopamine receptor (Homo sapiens) (UniProt P14416); experiment: Dopamine D2 receptor (DRD2) small molecule agonists, cell-based qHTS assay (AID 1963594); details: HEK293-DRD2 cAMP HTRF, agonist mode, 30 min; series mostly up to 92.4 µM; note: nearly all actives have a fitted effect of over 35% in size
How it was run: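 cAMP accumulation in DRD2-HEK293 cells measured by HTRF after 1 h detection; compounds added 10 min before NKH477 (200nM […]) forskolin-analogue stimulation, 30 min at room temperature, with Ro20-1724 present at 0.1 mM final.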

Chain of 5-hydroxytryptamine receptor 2A (Homo sapiens) (P28223 whole entry, looked up): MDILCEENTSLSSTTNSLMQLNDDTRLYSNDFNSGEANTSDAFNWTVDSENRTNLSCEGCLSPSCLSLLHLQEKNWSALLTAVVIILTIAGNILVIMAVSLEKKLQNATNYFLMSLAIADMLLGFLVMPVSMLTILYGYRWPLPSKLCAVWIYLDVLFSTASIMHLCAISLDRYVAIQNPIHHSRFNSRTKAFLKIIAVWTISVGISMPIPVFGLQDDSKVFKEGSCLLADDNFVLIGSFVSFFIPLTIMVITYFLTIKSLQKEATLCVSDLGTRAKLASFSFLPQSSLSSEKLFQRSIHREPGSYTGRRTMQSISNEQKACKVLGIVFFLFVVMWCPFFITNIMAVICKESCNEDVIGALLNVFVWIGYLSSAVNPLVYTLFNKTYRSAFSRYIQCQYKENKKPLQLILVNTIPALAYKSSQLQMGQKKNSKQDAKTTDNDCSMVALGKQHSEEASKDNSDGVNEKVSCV
Chain of KiSS-1 receptor (Homo sapiens) (Q969F8 whole entry, looked up): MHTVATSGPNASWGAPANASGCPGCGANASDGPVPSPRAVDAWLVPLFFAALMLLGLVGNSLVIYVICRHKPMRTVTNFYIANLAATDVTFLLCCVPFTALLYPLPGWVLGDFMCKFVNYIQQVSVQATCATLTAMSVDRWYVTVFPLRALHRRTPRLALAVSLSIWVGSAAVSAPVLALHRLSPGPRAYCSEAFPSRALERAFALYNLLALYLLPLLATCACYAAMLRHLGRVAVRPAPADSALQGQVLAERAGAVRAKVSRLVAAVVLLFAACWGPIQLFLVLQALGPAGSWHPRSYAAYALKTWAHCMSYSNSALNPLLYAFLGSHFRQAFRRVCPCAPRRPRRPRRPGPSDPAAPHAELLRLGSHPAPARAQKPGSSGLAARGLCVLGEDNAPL
Chain of Gonadotropin-releasing hormone receptor (Homo sapiens) (P30968 whole entry, looked up): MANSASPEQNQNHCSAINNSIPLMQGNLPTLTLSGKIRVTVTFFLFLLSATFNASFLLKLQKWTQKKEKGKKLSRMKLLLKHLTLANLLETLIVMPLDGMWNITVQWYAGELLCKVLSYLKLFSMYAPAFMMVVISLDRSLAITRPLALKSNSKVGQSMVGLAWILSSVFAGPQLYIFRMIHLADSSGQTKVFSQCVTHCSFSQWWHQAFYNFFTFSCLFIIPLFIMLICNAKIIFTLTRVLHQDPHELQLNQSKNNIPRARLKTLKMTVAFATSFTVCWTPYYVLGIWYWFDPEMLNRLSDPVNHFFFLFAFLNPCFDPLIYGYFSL
Chain of Muscarinic acetylcholine receptor M1 (Homo sapiens) (P11229 whole entry, looked up): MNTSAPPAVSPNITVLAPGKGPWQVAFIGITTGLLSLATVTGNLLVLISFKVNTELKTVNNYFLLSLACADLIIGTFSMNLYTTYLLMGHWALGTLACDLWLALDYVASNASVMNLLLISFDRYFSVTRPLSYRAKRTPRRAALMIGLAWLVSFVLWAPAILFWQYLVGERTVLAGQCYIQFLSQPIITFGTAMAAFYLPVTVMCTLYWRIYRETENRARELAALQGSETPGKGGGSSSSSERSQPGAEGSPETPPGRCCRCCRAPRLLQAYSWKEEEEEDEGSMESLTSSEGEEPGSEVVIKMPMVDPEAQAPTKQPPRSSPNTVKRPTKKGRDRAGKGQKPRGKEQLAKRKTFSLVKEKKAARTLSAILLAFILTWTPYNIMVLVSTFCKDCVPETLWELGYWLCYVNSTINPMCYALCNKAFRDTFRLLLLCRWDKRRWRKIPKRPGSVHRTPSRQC
Chain of Beta-2 adrenergic receptor (Homo sapiens) (P07550 whole entry, looked up): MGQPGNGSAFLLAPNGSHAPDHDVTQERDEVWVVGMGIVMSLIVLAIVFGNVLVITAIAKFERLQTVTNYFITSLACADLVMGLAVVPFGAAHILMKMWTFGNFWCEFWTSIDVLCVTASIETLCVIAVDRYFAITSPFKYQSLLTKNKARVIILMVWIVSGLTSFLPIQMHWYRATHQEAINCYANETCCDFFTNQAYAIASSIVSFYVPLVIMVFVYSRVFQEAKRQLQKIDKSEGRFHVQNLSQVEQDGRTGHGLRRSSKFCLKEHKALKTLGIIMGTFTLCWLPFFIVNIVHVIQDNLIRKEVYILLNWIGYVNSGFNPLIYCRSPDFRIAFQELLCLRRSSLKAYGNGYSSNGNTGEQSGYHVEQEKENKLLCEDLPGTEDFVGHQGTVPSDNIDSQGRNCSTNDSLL
Chain of D(2) dopamine receptor (Homo sapiens) (P14416 whole entry, looked up): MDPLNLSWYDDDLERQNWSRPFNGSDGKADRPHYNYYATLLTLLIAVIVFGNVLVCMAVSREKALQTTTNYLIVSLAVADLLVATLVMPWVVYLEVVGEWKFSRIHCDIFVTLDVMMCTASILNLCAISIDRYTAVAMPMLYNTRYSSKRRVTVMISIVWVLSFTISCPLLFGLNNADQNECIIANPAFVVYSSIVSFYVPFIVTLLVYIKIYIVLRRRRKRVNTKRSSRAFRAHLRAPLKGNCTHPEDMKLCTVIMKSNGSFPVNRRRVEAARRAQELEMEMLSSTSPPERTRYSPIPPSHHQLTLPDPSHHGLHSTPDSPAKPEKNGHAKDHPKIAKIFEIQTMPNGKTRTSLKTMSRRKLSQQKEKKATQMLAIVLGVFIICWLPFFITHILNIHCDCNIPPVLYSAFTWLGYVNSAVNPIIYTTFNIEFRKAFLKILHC

Compound | Potency [1] | Potency [2] | Potency [3] | Potency [4] | Potency [5] | Potency [6] | Potency [7] | Potency [8] | Potency [9] | Potency [10] | Potency [11] | Potency [12] | Potency [13] | Potency [14] | Potency [15] | Potency [16] | Potency [17] | Potency [18] | Potency [19] | Potency [20]
O=C1OC(=O)C2CC=CCC12 (stereo not drawn) | inactive | inactive | inactive | inactive | inactive | inactive | inactive | inactive | inactive | inactive | inactive | inactive | inactive | inactive | inactive | inactive | inactive | inactive | inactive | inactive
CC(=O)N(CC(O)CO)c1c(I)c(C(=O)NCC(O)CO)c(I)c(C(=O)NCC(O)CO)c1I (stereo not drawn) | inactive | inactive | inactive | inactive | inactive | inactive | inactive | inactive | inactive | inactive | inactive | inactive | inactive | inactive | inactive | inactive | inactive | inactive | inactive | inactive
CC(C)(CCl)c1ccccc1 | inactive | inactive | inactive | inactive | inactive | inactive | inactive | inactive | inactive | inactive | inactive | inactive | inactive | inactive | inactive | inactive | inactive | inactive | inactive | inactive
COc1cc(C(=O)NCc2ccc(OCCN(C)C)cc2)cc(OC)c1OC | inactive | inactive | inactive | inactive | inactive | inactive | inactive | inactive | inactive | inactive | inactive | inactive | inactive | inactive | inactive | inactive | inactive | inactive | inactive | inactive
CC(C)c1cc2c(cc1S(=O)(=O)O)[C@@]1(C)CCC[C@@](C)(C(=O)O)[C@@H]1CC2 | inactive | inactive | inactive | inactive | inactive | inactive | inactive | inactive | inactive | inactive | inactive | inactive | inactive | inactive | inactive | inactive | inactive | inactive | inactive | inactive
CN(C)N=Nc1ccccc1 | inactive | inactive | inactive | inactive | inactive | inactive | inactive | inactive | inactive | inactive | inactive | inactive | inactive | inactive | inactive | inactive | inactive | inactive | inactive | inactive
CCCC(C)C(O)CC (stereo not drawn) | inactive | inactive | inactive | inactive | inactive | inactive | inactive | inactive | inactive | inactive | inactive | inactive | inactive | inactive | inactive | inactive | inactive | inactive | inactive | inactive
CCN1CCCC(OC(=O)C(c2ccccc2)c2ccccc2)C1 (stereo not drawn) | inactive | inactive | inactive | inactive | inactive | inactive | inactive | inactive | inactive | inactive | inactive | 163 nM (active) | 75.6 nM (active) | 4100 nM (active) | inactive | inactive | inactive | inactive | inactive | –
CCCCCCCCCCCCC(=O)O | inactive | inactive | inactive | inactive | inactive | inactive | inactive | inactive | inactive | inactive | inactive | inactive | inactive | inactive | inactive | inactive | inactive | inactive | inactive | inactive
CC(=O)c1cccc([N+](=O)[O-])c1 | inactive | inactive | inactive | inactive | inactive | inactive | inactive | inactive | inactive | inactive | inactive | inactive | inactive | inactive | inactive | inactive | inactive | inactive | inactive | inactive
CC(C)(c1ccccc1)c1ccc(Nc2ccc(C(C)(C)c3ccccc3)cc2)cc1 | inactive | inactive | inactive | inactive | inactive | inactive | inactive | inactive | inactive | inactive | inactive | inactive | inactive | inactive | inactive | inactive | inactive | inactive | inactive | inactive
CCC(C)=O | inactive | inactive | inactive | inactive | inactive | inactive | inactive | inactive | inactive | inactive | inactive | inactive | inactive | inactive | inactive | inactive | inactive | inactive | inactive | inactive
NC/C=C/C(=O)O | inactive | inactive | inactive | inactive | inactive | inactive | inactive | inactive | inactive | inactive | inactive | inactive | inactive | inactive | inactive | inactive | inactive | inactive | inactive | inactive
CCc1cccc(CC)c1NC(=O)C(=O)O | inactive | inactive | inactive | inactive | inactive | inactive | inactive | inactive | inactive | inactive | inactive | inactive | inactive | inactive | inactive | inactive | inactive | inactive | inactive | –
